Bioassay records (PubChem)
Only a sample is shown.
aSyn 5UTR act = Activators via SNCA 5'UTR binding, MLPCN; alpha-synuclein 5'UTR reporter, activators screen; activity score, % (tested at 7.5 µM), hits read low; actives 7.1% (n = 300,000); in the data active = activity score below about -60%
Starred values were filed as active, the others as inactive.

SMILES	aSyn 5UTR act
Cc1nc2ccc(NC(=O)CS(=O)(=O)c3ccccc3)cc2s1	-101.1*
COc1ccc(/C=C(\C#N)C(=O)OC2CCOC2=O)cc1 (configuration not stated)	-84.1*
Cc1cc(C)cc(NC(=O)c2cc(C)n(Cc3cccs3)c2C)c1	-116.5*
C=CCn1c(O)c(N=NC(=S)Nc2ccccc2F)c2cc(S(=O)(=O)N3CCOCC3)ccc21	77.9
CCCOc1ccc(C2=NNC(=O)CC2)cc1	77.5
O=C(CCc1nnc(Cc2cccc(C(F)(F)F)c2)o1)NCCc1ccccc1F	-70.9*
Cc1cc(OCc2cc(C(=O)N(C)C(C)c3ccccn3)no2)cc(C)c1Cl (configuration not stated)	-93.0*
CC1CCC(NC(=O)CCNS(=O)(=O)c2ccccc2)CC1 (configuration not stated)	-61.9*
Cn1c(=Nc2ccccc2)sc2ccccc21	-76.6*
O=C(CSc1nnc(-c2cccnc2)o1)Nc1ccccn1	-146.6*
Cc1ccc(NC(=O)c2ocnc2C)cc1Cl	-239.6*
Oc1[nH]c2ccccc2c1C=Nc1ccc2c(c1)OCO2	-285.3*
CCOC(=O)c1sc(NC(=O)c2ccc(OC)cc2)nc1C	-108.5*
COC(=O)c1sccc1-c1ccc(C(=O)Nc2ccccc2)o1	-115.1*
Cc1ccc(-c2c(C)sc(=NC(=O)c3ccco3)n2C)cc1	-122.8*
Cc1cc(N2CCOCC2)nc2cc(O)ccc12	-136.4*
O=C(c1ccco1)N1CCN(c2ccc(N3CCCCC3)nn2)CC1	-133.1*
CC(O)CN=c1cc(-c2ccccc2)oc2ccc(Cl)cc12 (configuration not stated)	-238.8*
CCCCN1CCc2c([nH]c3c(C)cccc23)C1=O	-149.6*
Fc1ccccc1CSc1nc2ncc(Br)cc2[nH]1	-126.8*
COc1ccc(-c2nnc(SCc3ccccc3)n2N)cc1	-142.4*
Cc1ccc(C(=O)/C=C2\NCC(C)NC2=O)cc1 (configuration not stated)	59.0
Cc1nc2ccc(NC(=O)CCC3CCCC3)cc2s1	-143.5*
Nc1nc(CSc2nc3ccccc3[nH]2)cs1	-76.3*
CC(NC(=O)Nc1ccc2c(c1)OCO2)C1CCCO1 (configuration not stated)	-112.4*
SMILES	aSyn 5UTR act
CC(C)c1ccc(CNc2ccc3c(c2)ncn3C)cc1	-205.8*
CC(/C=N/NC(=O)c1nnn(-c2nonc2N)c1C(C)C)=C\c1ccco1	-62.2*
O=C(/C=C/c1ccnc2ccccc12)c1cccs1	-79.9*
C(=C\c1ccccc1)/C=N/N1CCN(Cc2ccccc2)CC1	-73.7*
CCCc1cc(-c2nc(N)ncc2-c2ccc3c(c2)OCCCO3)c(O)cc1OC	61.7
N#Cc1nc(-c2ccc(F)cc2)oc1NCCCn1ccnc1	-90.0*
C/C(=N\NC(=O)c1cc(C2CC2)nc2ccccc12)c1ccc(O)cc1O	73.7
CC(=O)c1c(CSc2ccccc2)oc2ccc(O)c(CN(C)C)c12	-62.7*
Cc1nc(N2CCN(C(=O)c3ccco3)CC2)nc2c1C(=O)CCC2	-120.8*
N#C/C(=C(/O)c1cc2ccccc2o1)c1nc2ccccc2s1	-119.5*
O=C(N/N=C/c1ccc(OCc2ccccc2)cc1)c1cc[n+](Cc2ccccc2)cc1	-76.6*
O=C(O)c1ccc(N=Nc2c(O)[nH]c3ccc(Br)cc23)cc1	-188.3*
CCN1CCN(Cc2ccc(NC(=O)c3cc(NC(=O)c4cc(-c5ccc(OC)cc5)n[nH]4)cc(OC)c3)cc2C(F)(F)F)CC1	106.2
CN1CCN(c2nc(-c3ccc(Br)cc3)nnc2-c2ccccc2)CC1	-123.4*
CCc1ccc(-c2cc(C(=O)Nc3c(C)n(C)n(-c4ccccc4)c3=O)c3ccccc3n2)s1	-68.3*
COc1ccc(C(=O)NCCn2ccc3ccccc32)c(OC)c1	-89.8*
O=C(Nc1cccc(F)c1)Nc1ccc(Cl)cn1	-135.3*
Cc1cc2nc(-c3cccnc3SCC(=O)NCc3ccco3)[nH]c2cc1C	-144.8*
CCCC(=O)c1ccc(N2CCOCC2)c(F)c1	-97.4*
c1ccc(-n2ncc3c(NCc4ccccn4)ncnc32)cc1	-69.2*
Cc1cccc(N2CCN(C(=O)CN3C(=O)C4CC=CCC4C3=O)CC2)c1C (configuration not stated)	-113.3*
C/C(CC(=O)Nc1ccc(F)cc1)=N\NC(=O)c1ccccn1	-63.5*
CC1=Nn2c(nc3sc4c(c3c2=O)CCCC4)SC1	-141.9*
Cc1ccc(C(=O)NCCCc2ccccc2)c(C)c1	-129.3*
CCc1ccc(NC(=O)C(=O)NCC2CCCO2)cc1 (configuration not stated)	-136.7*
SMILES	aSyn 5UTR act
Cc1nc2ccccc2c(=O)n1/N=C/c1ccccc1Cl	-90.5*
O=C(CSCc1c(F)cccc1F)Nc1ccccc1	-116.4*
Nc1[nH]n(-c2ccccc2)c(=O)c1N=Nc1ccccc1[N+](=O)[O-]	-133.5*
O=C(O)c1ccc(-c2noc(-c3ccccc3Cl)n2)cc1	-97.4*
Cn1c(=N)n(CC(=O)c2ccc(F)cc2)c2ccccc21	75.7
Cc1cc(C)cc(C(=O)Nc2ccc(N3CCCC3)cc2)c1	-120.5*
OCCNC(=S)Nc1ccc2c(c1)OCCO2	-91.4*
Cc1ccc(C(=O)CCc2ccc(N)cc2)cc1	-77.3*
COc1cc(/C=N/Nc2ccccn2)ccc1OCC(C)C	-126.9*
COc1ccc(Oc2ccc(C(F)(F)F)cc2N)cc1	-68.2*
CC(/C=C/c1ccc(N(C)C)cc1)=N\N=C(/N)SC1CC(=O)N(c2ccc(C(=O)O)cc2)C1=O (configuration not stated)	-67.7*
CN(C)CCCNS(=O)(=O)c1ccc(N2CCC(c3ccc(Cl)cc3)=N2)cc1	-138.6*
O=C(/C=C/c1cccs1)Nc1nccs1	-97.1*
CC(=O)NC(c1ccco1)c1ccc2cccnc2c1O (configuration not stated)	77.2
